The structures appear in SMILES notation. Results filed as inconclusive are left out. Where a call stands in place of a potency, no number is given. The source made the active and inactive calls. Calls follow the shape of the dose curve; as a rule, active = well fitted inhibition curve with a large enough effect; inconclusive = small, poorly fitted or top-dose-only effect; inactive = flat fitted curve, though single readings scatter.

The target in the assay is Aldehyde dehydrogenase, mitochondrial (Homo sapiens) (UniProt P05091). The assay is described as follows: qHTS for Inhibitors of the Aldehyde Dehydrogenase Family (ALDH2) Primary screen (AID 2061308). Also: nearly all actives have a fitted effect of over 55% in size. To be noted: ALDH2 enzyme inhibition qHTS, 1536-well; series mostly up to 56 µM.
With `O=C(N[C@H]1N=C(c2ccccc2F)c2cccc3c2N(CC3)C1=O)c1cc2ccccc2[nH]1`, the Potency result was “inactive”.
In the case of `CC[C@@H]1C[C@H]2CC[C@H](O2)[C@H](C)C(=O)O[C@@H](C)C[C@@H]2CC[C@@H](O2)[C@@H](C)C(=O)O[C@H](C)C[C@H]2CC[C@H](O2)[C@H](C)C(=O)O[C@@H](C)C[C@@H]2CC[C@@H](O2)[C@@H](C)C(=O)O1`, the Potency result is “inactive”.
In the case of `CC[C@H]1CN2CC[C@H]1C[C@H]2[C@H](O)c1ccnc2ccc(OC)cc12` it was “inactive”; in that of `CC(=O)O[C@@H]1[C@H]2CC[C@H]3[C@@](C)(O)[C@@H]4C[C@H](O)C(C)(C)[C@@]4(O)[C@H](O)C[C@@]13C[C@@]2(C)O`, “inactive”.
Regarding `COC(=O)C1(C)CCC(O)C2(C)c3cc(O)c(C(C)C)cc3C(O)C(OC(C)=O)C12` (centres undefined), the Potency entry was “inactive”.
`COc1ccc(CN(C(=O)[C@@H](N)Cc2c(C)cc(C(N)=O)cc2C)[C@@H](C)c2ncc(-c3ccccc3)[nH]2)cc1C(=O)O`: the Potency result was “inactive”.
With `CC(=O)OC[C@]12C[C@H](O)C(C)=C[C@H]1O[C@@H]1[C@H](O)[C@@H](OC(C)=O)[C@@]2(C)[C@]12CO2` the entry was “inactive”; with `CC12CCC3C(CCC4(O)CC(O)CCC34C=O)C1(O)CCC2C1=CC(=O)OC1` (centres undefined), “inactive”.
`CC1=CC2(O)/C=C/C(C)(O)C(O)C(O)/C=C/C(=O)OC23C(=O)NC(CC(C)C)C3C1C` (centres undefined): the Potency entry was “inactive”.
In the case of `C=C1C[C@]2(O)[C@@]3(C)CCC(=O)C(C)(C)C3=C(O)C(=O)[C@@]2(C)[C@@H]2C(=O)O[C@@](C)(C(=O)OC)C(=O)[C@@]12C` it was “inactive”; in that of `CC1=CC2/C=C(\C)CCC(O)C(O)/C=C/C(=O)OC23C(=O)NC(CC(C)C)C3C1C` (centres undefined), “inactive”; in that of `CCC(C)(C#N)O[C@@H]1O[C@H](CO)[C@@H](O)[C@H](O)[C@H]1O` (some centres undefined), “inactive”.
As to `C=C1C(=O)CC2OC2(C)CC2OC(=O)C(=C)C2C(O)C1OC(=O)/C(C)=C\C` (centres undefined), the Potency entry is “inactive”.
As for `COCC(C(=O)OC1CC2CCC(C1)N2C)c1ccccc1` (centres undefined), the Potency result is “inactive”.
Turning to `C=CC/C=C\C/C=C\CCCCCCCc1cc(O)cc(O)c1`, the Potency entry was “inactive”.
For `COC[C@]12CN(C)C3C4[C@H](OC)[C@H]1C3(C(OC)C[C@H]2O)[C@H]1C[C@@]2(O)[C@H](OC(=O)c3ccccc3)[C@@H]1[C@]4(O)[C@@H](O)[C@@H]2OC` (some centres undefined), the Potency entry was “inactive”.
With `CC[C@H]1C[C@@H]2CC[C@@H](O2)[C@@H](C)C(=O)O[C@H](CC)C[C@H]2CC[C@H](O2)[C@H](C)C(=O)O[C@@H](C)C[C@@H]2CC[C@@H](O2)[C@@H](C)C(=O)O[C@H](CC)C[C@H]2CC[C@H](O2)[C@H](C)C(=O)O1` the entry was “inactive”.
`CC1=CC2OC3CC(O)[C@](C)([C@@]2(C)C(O)C1=O)[C@]31CO1` (some centres undefined): the Potency entry is “inactive”.
For the molecule `CCC1=CC2CN3CCc4c([nH]c5ccccc45)[C@@](C(=O)OC)(C2)[C@@H]13`, the Potency entry was “inactive”.
With `COc1cc(C(=O)O[C@H]2[C@@H]3C=CO[C@@H](O[C@@H]4O[C@H](CO)[C@@H](O)[C@H](O)[C@H]4O)[C@@H]3[C@@]3(CO)O[C@@H]23)ccc1O` the entry was “inactive”; with `CC(=O)OC[C@]12C[C@H](O)C(C)=C[C@H]1O[C@@H]1[C@H](O)[C@@H](O)[C@@]2(C)[C@]12CO2`, “inactive”; with `CCN1C[C@]2(COC)[C@H](O)C[C@H](OC)[C@]34[C@@H]5C[C@]6(O)[C@H](OC(=O)c7ccccc7)[C@@H]5[C@@](O)([C@H]([C@H](OC)[C@H]23)[C@@H]14)[C@@H](O)[C@@H]6OC`, “inactive”.
`CCC1(O)CCC2C3CCC4=CC(=O)CCC4C3CCC21CC` (centres undefined): the Potency result was “inactive”.
`CC(C)(O)[C@H]1O[C@H]2CC[C@@]3(C)[C@@](O)(CC[C@H]4Cc5c([nH]c6ccccc56)[C@@]43C)C2=CC1=O`: the Potency entry was “inactive”.
As to `CC(C)C1(OO)C=C2C(=O)CC3C(C)(C(=O)O)CCCC3(C)C2CC1` (centres undefined), the Potency entry was “inactive”.
Regarding `COC1C=CC23c4cc5c(cc4COC2(O)CN(C)C3C1)OCO5` (centres undefined), the Potency entry was “inactive”.
With `CC1=C[C@H]2O[C@@H]3[C@H](O)[C@@H](O)[C@](C)([C@@]2(CO)C[C@@H]1O)[C@]31CO1` the entry was “inactive”; with `O=C(O)CCCCCCNC1c2ccccc2CCc2ccccc21`, “inactive”.
For the molecule `C[C@]12CC[C@H](O)C[C@H]1CC[C@@H]1[C@@H]2[C@H](O)C(=O)[C@]2(C)[C@@H](c3ccc(=O)oc3)CC[C@]12O`, the Potency entry is “inactive”.
For the molecule `CC(=O)O[C@@H]1[C@@H](O)[C@H]2O[C@@H]3C=C(C)[C@@H](O)C[C@]3(CO)[C@]1(C)[C@]21CO1`, the Potency entry was “inactive”.
With `CC1=CC2/C=C(\C)CCC(O)C(O)/C=C/C(=O)C23C(=O)NC(CC(C)C)C3C1C` (centres undefined) the entry was “inactive”; with `O=C1C[C@@H]2OCC=C3CN4CC[C@]56c7ccccc7N1[C@H]5[C@H]2[C@H]3C[C@H]46`, “inactive”.
As to `C[C@]12CC[C@H](O)C[C@@H]1CC[C@@H]1[C@@H]2CC[C@]2(C)C(=O)CC[C@@H]12`, the Potency entry was “inactive”.
For `CCNC(=O)C[C@@H]1N=C(c2ccc(Cl)cc2)c2cc(OC)ccc2-n2c(C)nnc21`, the Potency entry was “inactive”.
With `CCN1CC2(COC)C3[C@@H](OC)C4C1C3(C1C[C@]3(O)[C@H](OC(=O)c5ccccc5)C1[C@]4(OC(C)=O)[C@@H](O)[C@@H]3OC)[C@H](OC)C[C@H]2O` (some centres undefined), the Potency result is “inactive”.
For the molecule `C/C=C(\C)C(=O)OC1C(C)OC(OC2C(C)OC(OC3CCC4(C)C(=CCC5C4CCC4(C)C(C(C)OC6OC(COC7OC(CO)C(O)C(O)C7O)C(O)C(O)C6O)CCC54O)C3)CC2OC)C(O)C1OC` (centres undefined), the Potency result was “inactive”.
With `Cc1ccc(Cn2nc(C(=O)N[C@@H]3C(C)(C)[C@@H]4CC[C@@]3(C)C4)cc2-c2ccc(Cl)c(C)c2)cc1`, the Potency entry is “inactive”.
With `C/C=C(\C)C(=O)OC1CC2C(CC=C3CC(OC4CC(OC)C(OC5CC(OC)C(OC6CC(OC)C(OC7CC(OC)C(O)C(C)O7)C(C)O6)C(C)O5)C(C)O4)CCC32C)C2(O)CCC(C(C)=O)C12C` (centres undefined) the entry was “inactive”; with `COC(=O)N1CCN(C(=O)Cc2ccc(Cl)c(Cl)c2)[C@@H](CN2CCCC2)C1`, “inactive”.

Values taken from PubChem BioAssay (NCATS).
